# Assay outcomes from PubChem BioAssay.
# Compounds with a hit are over-represented: about 2.8% of the library has one in this group of screens.
# FEN1 inh = blocks human flap endonuclease 1. Recombinant FEN1 flap cleavage, fluorescence, 15 min. Potency, µM (titrated, usually from 114 µM), for inactives: at the top dose activity change, negative = inhibition, usual class: inhibitors. hit rate 0.35% among 390,000. AID 588795; note: potency is the fitted concentration of half-maximal effect; % is set by controls: 0 for no effect and ±100 for the full control effect; nearly all actives have a fitted effect of over 65% in size
# Target sequence (P39748 whole entry, looked up): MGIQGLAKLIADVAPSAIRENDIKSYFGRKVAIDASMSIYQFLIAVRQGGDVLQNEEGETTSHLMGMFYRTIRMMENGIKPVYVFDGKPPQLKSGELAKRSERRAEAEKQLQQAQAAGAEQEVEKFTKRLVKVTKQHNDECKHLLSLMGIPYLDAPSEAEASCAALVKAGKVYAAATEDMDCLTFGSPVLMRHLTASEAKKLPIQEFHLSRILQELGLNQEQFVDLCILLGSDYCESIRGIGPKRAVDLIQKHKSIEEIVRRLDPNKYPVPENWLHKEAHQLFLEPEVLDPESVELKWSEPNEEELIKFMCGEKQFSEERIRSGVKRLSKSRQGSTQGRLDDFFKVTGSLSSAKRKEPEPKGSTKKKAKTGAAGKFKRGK
#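 Quantitative HTS format: each compound was titrated, incubated with 10 nM nuclease for 15 min at room temperature, then challenged with flap substrate at 50 nM final. Signal change over 15 min gave concentration–effect curves.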
# Pol eta inh = DNA polymerase eta (human) inhibition; recombinant Pol eta, fluorescent DNA replication assay; Potency, µM (top dose mostly 114 µM), without a hit: at the highest dose activity change, negative = inhibition, usual class: inhibitors; hit rate 1.2% among 390,000; AID 588591; note: potency is the fitted concentration of half-maximal effect; % is set by controls: 0 for no effect and ±100 for the full control effect
#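 Pol eta at 10 nM preincubated with compounds 15 min at room temperature; reaction started with fluorescent substrate (50 nM final) and read kinetically at 0 and 10 min.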
# POLK inh = blocks human DNA polymerase kappa activity; Q9UBT6; Potency, µM (series often up to 107 µM), inactives show at the highest dose activity, negative = inhibition, most hits filed as inhibitors; AID 588579; purified Pol kappa, fluorescent DNA synthesis assay, 10 min; hit rate 0.53% among 400,000; note: potency is the fitted concentration of half-maximal effect; % is set by controls: 0 for no effect and ±100 for the full control effect
#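 50 nM final substrate added after 15 min RT preincubation of 10 nM Pol kappa with compound; fluorescence read at 0 and 10 min.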
# Pol iota inh = blocks human DNA polymerase iota activity; Pol iota fluorescent replication assay, 10 min; Potency, µM (doses to about 115 µM), for inactives: top-dose activity, negative = inhibition, hits mostly inhibitors; hit rate 1% among 390,000; AID 588590; note: potency is the fitted concentration of half-maximal effect
#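 Fluorescent replication assay read twice, at 0 min and 10 min after adding 50 nM (final) substrate. Enzyme (10 nM) and compounds were first incubated 15 min at room temperature; enzyme-free buffer wells were negative controls.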
# POLB inh = DNA polymerase beta (human) inhibition | P06746 | Pol beta primer extension/strand displacement, fluorescence kinetic | Potency, µM (doses to about 114 µM), inactives show top-dose activity change, negative = inhibition, usual class: inhibitors | hit rate 1.3% among 340,000 | AID 485314; note: potency is the fitted concentration of half-maximal effect; % is set by controls: 0 for no effect and ±100 for the full control effect
#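 Kinetic readout of DNA synthesis with strand displacement by Pol beta. Compound and 10 nM enzyme sit 15 min at room temperature; 50 nM substrate starts the reaction, read immediately and at 10 min.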
# PI5P4K alpha inh = blocks human PI5P4K alpha kinase activity; hit rate 1.2% among 330,000; AID 652105; PI5P4Kalpha enzyme, ADP-Glo luminescence, 60 min; stronger effect = lower value; P48426; max response, %; active = max response of -50% or lower; inconclusive = between -30% and -50%; inactive = -30% or higher; note: value at the top dose of about 77 µM; % is set by controls: 0 for no effect and ±100 for the full control effect
#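 Enzyme plus substrate dispensed, test compounds pinned in, then ATP (5 microM final) added. After 60 min at RT, ADP-Glo reagent 1 for 45 min and reagent 2 for 30 min preceded luminescence imaging.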
# An asterisk follows results filed as active; ? = inconclusive; . = no result given; [ ] = another dose, or the depositor's remark. Unless noted, calls come from the whole dose curve; as a rule, active = well fitted curve in the direction sought with a large enough effect; inconclusive = small, poorly fitted or top-dose-only effect, or another doubt; inactive = no such curve, though single readings can be large; an effect the other way counts as inactive or inconclusive.
SMILES,FEN1 inh,Pol eta inh,POLK inh,Pol iota inh,POLB inh,PI5P4K alpha inh
CC(C)(C)c1ccccc1OCCCCCNCCO,-15%,-4%,5%,71µM*,-10%,.
Cc1ccc(CNC(=O)c2sc3nc(-c4ccccc4)cn3c2C)cc1,89µM*,-15%,-2%[60.1 µM],8%,-3%,.
Cc1ccc(C(=O)O)cc1NC(=S)NC(=O)c1ccc(-c2ccc(Cl)cc2)o1,-9%,50µM*,-12%,-9%,23%,2
CC(=O)[C@]1(O)Cc2c(O)c3c(c(O)c2[C@@H](O[C@H]2C[C@H](N)[C@H](O)[C@H](C)O2)C1)C(=O)c1c(O)cccc1C3=O,.,.,10µM*,.,.,.
Cc1ccc2oc(-c3cc(NC(=O)c4ncn[nH]4)ccc3O)nc2c1,-33%,45µM*,-8%,34%,?,?
Cc1ccnc(NC(=O)C2CC(=O)N(c3ccc4c(c3)OCCO4)C2)c1 (centres undefined),-16%,-1%,2%,-16%,2%,-7
CC12CCC3c4ccc(OCc5ccccc5)cc4CCC3C1CC(O)C2O (centres undefined),.,.,-5%[60.1 µM],.,.,.
CC1(C)CC[C@]2(C(=O)O[C@@H]3O[C@H](CO)[C@@H](O)[C@H](O)[C@H]3O)CC[C@]3(C)C(=CCC4[C@@]5(C)CC[C@H](O[C@@H]6O[C@H](C(=O)O)[C@@H](O[C@H]7OC[C@@H](O)[C@@H](O)[C@@H]7O)[C@H](O)[C@H]6O)C(C)(C)C5CC[C@]43C)[C@@H]2C1 (some centres undefined),4%,-5%,-7%,-6%,.,-24
Cc1ccc(Sc2c(C)[nH]n(C(C)(C)C)c2=O)cc1,-11%,5%,-15%,-16%,1%,.
Cc1ccc2c(c1)N(C(=O)N1CCC(C(=O)NCc3cccs3)CC1)CC(C)O2 (centres undefined),-5%,-4%,1%,5%,-1%,.
CCCNS(=O)(=O)c1ccc(NC(=O)Cc2cccs2)cc1,10%,-5%,-2%,16%,-29%,-6
CC1C(=O)N2CCCc3cc(S(=O)(=O)NCc4ccccc4Cl)cc1c32 (centres undefined),-8%,-15%,-5%,10%,10%,-5
O=C(CCSc1ccc(F)cc1)NNC(=O)c1ccccc1Cl,8%,-14%,-5%,8%,.,-3
CCc1ccc(C(=O)C(C)OC(=O)c2nc3nc(C)cc(C)n3n2)cc1 (centres undefined),-5%,1%,0%,29%,.,-10
CCS(=O)(=O)c1ccc2oc(Nc3cccc(OC)c3)nc2c1,2%,-12%,-5%,-10%,35µM*,.
CC(/C=N/NC(=O)Cc1cccs1)=C\c1ccco1,9%,?,-13%,-7%,26%,-16
Cc1ccc(NC(=O)CS(=O)CC(=O)Nc2ccc3c(c2)OCO3)cc1Cl (centres undefined),-13%,?,-29%,?,50µM*,-22
Cc1cccc(C)c1NC(=O)Cc1cccs1,4%,?,-14%,?,40µM*,?
COc1ccc2c3c(c(=O)oc2c1)C1O[C@](c2ccsc2)(Cc2cc(C#N)ccc21)O3,.,.,.,.,3.2µM*,.
COc1ccc(/C=C/c2ccc3ccccc3[n+]2C)c(OC)c1OC,-27%,.,-39%,?,.,.
CCN1C(=NCC(C)C)N[C@@H](c2ccccc2)[C@H](C(=O)OC)[C@H]1C,.,.,.,.,32%,.
O=c1[nH]c(/C=C\c2ccccc2F)nc(O)c1[N+](=O)[O-],-14%,-1%,-21%,?,15%,-72*
CC(C)(C)Sc1ccc([N+](=O)[O-])cc1C(=O)Nc1ccncc1,-4%,-17%,0%,51%,-23%,7
CCOc1ccccc1C(=O)NCc1ccc2c(c1)CCN2C(C)=O,-2%,-18%,-5%[60.1 µM],16%,-27%,.
Cc1cc(Nc2ccc(O)cc2)ccc1N,?,.,-26%,20µM*,.,.
COc1ccc(-c2cc(-c3ccccc3)nc(SC(C)C(=O)O)c2C#N)cc1 (centres undefined),-5%,-24%,-2%,40µM*,0%,?
COc1ccc(Cl)cc1-n1c(=S)sc2c(=O)[nH]c(SCC(=O)C(C)(C)C)nc21,10%,?,1%,10%,6%,-7
